Activity calls are given as the source filed them. Unless noted, no rule for the calls is given here.

Experiment [1] relates to Wnt5a (protein binding on small-molecule microarray). Briefly: small molecules binding Wnt5a protein – biophysical, small-molecule microarray, 635/667 nm fluorescence, primary screen (AID 1142).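 Also: fluorescence read at 667 nm with signal to noise per printed feature.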 Particulars: 635 nm fluorescence, higher = more signal.
Experiment [2] in a line: ATP-based viability of Huh7 replicon cells – cell-based, CellTiter-Glo luminescence, basal, 48 h, cytotoxicity control for HCV replication inhibitor project, primary screen (AID 1143).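 Also: Huh7 hepatoma cells carrying a hepatitis C replication reporter with no stimulus; test concentration not given here.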 Particulars: higher = more signal, called active from +8 up or from −8 down. In general terms: In antiviral work, replicon cells carry a viral genome segment that copies itself.
Experiment [3] is described as follows: Pseudomonas biofilm growth suppression – PAO1 strain, BacTiter-Glo luminescence, LB-PBS, primary screen (AID 1144). Conditions: P. aeruginosa PAO1 biofilm, 12 h, higher = more signal.
A short description of experiment [4]: basal CRE-LacZ reporter activity in PC12 – cell-based, unstimulated, primary screen (AID 1145). Conditions: no forskolin, luminescence, 4.5 h, higher = more signal, called active from +8 up or from −8 down.
The nature of experiment [5]: forskolin-driven CRE-LacZ activity in PC12 – cell-based, CRE-LacZ reporter, forskolin-stimulated, primary screen (AID 1146).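 Also: PC12 cells with 6xCRE LacZ reporter stimulated by forskolin 10 µM; beta-galactosidase reporter signal reflecting CREB driven transcription.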 Particulars: luminescence, 4.5 h, higher = more signal, called active from +8 up or from −8 down.
Experiment [6] addresses Streptavidin (Streptomyces avidinii) (UniProt P22629). Briefly: compounds binding control protein streptavidin – biophysical, small-molecule microarray, 635/667 nm fluorescence, artefact control for SMM compound annotation, primary screen (AID 1147).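 Also: signal reflects streptavidin binding to arrayed compounds as a control protein.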 Particulars: higher = more signal.
Experiment [7] can be described thus: probe aInhba binding on compound microarray – biochemical, small-molecule microarray, 635/667 nm fluorescence, primary screen (AID 1148).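 Also: score merges 667nm spot fluorescence with signal-to-noise for antibody binding to printed compounds.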 Conditions: higher = more signal.
Experiment [8] has as its target Torsin-1A (Homo sapiens) (UniProt O14656). Briefly: TOR1A wild-type binding on microarray – cell lysate, small-molecule microarray, lysate, 635/667 nm, primary screen (AID 1149). Conditions: COS7 hTOR1A-WT lysate, 635 nm fluorescence, higher = more signal.
Experiment [9] shares this target. Briefly: torsin A mutant lysate binding on microarrays – cell lysate, small-molecule microarray, COS7 lysate, 635/667 nm fluorescence, primary screen (AID 1150).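 Also: score pools 667 nm emission and signal to noise measuring lysate protein binding.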 Particulars: COS7 hTOR1A mutant lysate, 635 nm fluorescence, higher = more signal.
Experiment [10] has as its system Sonic hedgehog protein (Shh). Briefly: Sonic hedgehog microarray binding compounds – biochemical, small-molecule microarray, 635/667 nm fluorescence, primary screen (AID 1151).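 Also: Shh protein binding to compounds spotted on small-molecule microarray slides; score combines spot fluorescence intensity with signal-to-noise across triplicate slides.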 Particulars: 635 nm fluorescence, higher = more signal.
Experiment [11] can be described thus: optical density shifts of acrAB sulA E. coli – strain DRC41, OD650, 48 h, E. coli filamentation inducer project, primary screen (AID 1152).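 Also: E. coli MC1000 strain DRC41 lacking acrAB efflux pump and sulA.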 Particulars: higher = more signal, called active from +8 up or from −8 down.
Experiment [12] in a line: probe aLefty1 binding on compound microarray – biochemical, small-molecule microarray, 635/667 nm fluorescence, primary screen (AID 1153).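 Also: score merges spot fluorescence with signal-to-noise ratio from the scanned slide images.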 Particulars: higher = more signal.
The nature of experiment [13]: plasmodial surface anion channel blockers, osmotic lysis – cell-based, P. falciparum Indochina, OD700, 1 h, primary screen (AID 1154). Conditions: P. falciparum Indochina infected RBC osmotic lysis, higher = more signal, called active from +8 up or from −8 down.
Experiment [14] can be described thus: plasmodial surface anion channel blockers, osmotic lysis – cell-based, P. falciparum Indochina, OD700, 2 h, primary screen (AID 1155).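 Also: lysis reports solute entry through the parasite surface anion channel PSAC.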 Conditions: P. falciparum Indochina infected erythrocytes, higher = more signal, called active from +8 up or from −8 down.
Experiment [15] is described as follows: changes in parasitized red cell lysis, either direction – P. falciparum Indochina, OD700, 3 h, PSAC antagonist project, primary screen (AID 1156). Particulars: P. falciparum-infected erythrocytes, osmotic lysis, higher = more signal, called active from +8 up or from −8 down.
Experiment [16] in a line: plasmodial surface anion channel blockers, osmotic lysis – cell-based, P. falciparum Indochina, OD700, 18 h, primary screen (AID 1157). Particulars: P. falciparum Indochina infected erythrocytes, osmotic lysis OD700, 18 h; higher = more signal, called active from +8 up or from −8 down.
The nature of experiment [17]: S6 kinase pathway phospho-S6 level changes – cell-based, A549, cytoblot, luminescence, serum-stimulated, primary screen (AID 1158).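 Also: serum-stimulated A549 lung adenocarcinoma cells; signal is phosphorylated S6 detected by cytoblot immunostaining with HRP secondary.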 Particulars: 5 h, higher = more signal.
In experiment [18] the target is NADPH oxidase 2 (Homo sapiens) (UniProt P04839). In words: compounds shifting NOX2 Amplex Red fluorescence – cell-based, HEK293-NOX2, PMA-stimulated, NOX inhibitor project, primary screen (AID 1159). Also: test concentration not given here. Particulars: 45 min, higher = more signal, called active from +8 up or from −8 down.
NADPH oxidase 2 (Homo sapiens), sequence (P04839 whole entry, looked up): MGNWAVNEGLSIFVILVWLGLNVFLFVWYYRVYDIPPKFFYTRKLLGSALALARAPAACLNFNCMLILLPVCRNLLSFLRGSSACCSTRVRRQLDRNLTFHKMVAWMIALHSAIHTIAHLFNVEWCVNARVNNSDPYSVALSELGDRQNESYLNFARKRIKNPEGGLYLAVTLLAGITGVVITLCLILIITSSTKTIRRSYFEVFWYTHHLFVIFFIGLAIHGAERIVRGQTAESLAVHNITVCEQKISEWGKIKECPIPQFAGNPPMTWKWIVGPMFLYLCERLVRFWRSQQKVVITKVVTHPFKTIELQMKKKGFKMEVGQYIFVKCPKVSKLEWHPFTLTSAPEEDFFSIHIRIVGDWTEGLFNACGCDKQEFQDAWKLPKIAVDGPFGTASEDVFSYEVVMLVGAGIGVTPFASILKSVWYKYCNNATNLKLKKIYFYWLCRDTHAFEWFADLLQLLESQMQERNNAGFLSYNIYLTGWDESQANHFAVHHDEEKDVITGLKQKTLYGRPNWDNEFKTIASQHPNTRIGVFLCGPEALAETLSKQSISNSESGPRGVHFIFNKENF
The target in experiment [19] is NADPH oxidase 4 (Homo sapiens) (UniProt Q9NPH5). Briefly: compounds shifting NOX4 Amplex Red fluorescence – cell-based, HEK293-NOX4, tetracycline-induced, NOX inhibitor project, primary screen (AID 1160). Particulars: HEK293-NOX4, Amplex Red H2O2 fluorescence, 45 min; higher = more signal, called active from +8 up or from −8 down.
NADPH oxidase 4 (Homo sapiens), sequence (Q9NPH5 whole entry, looked up): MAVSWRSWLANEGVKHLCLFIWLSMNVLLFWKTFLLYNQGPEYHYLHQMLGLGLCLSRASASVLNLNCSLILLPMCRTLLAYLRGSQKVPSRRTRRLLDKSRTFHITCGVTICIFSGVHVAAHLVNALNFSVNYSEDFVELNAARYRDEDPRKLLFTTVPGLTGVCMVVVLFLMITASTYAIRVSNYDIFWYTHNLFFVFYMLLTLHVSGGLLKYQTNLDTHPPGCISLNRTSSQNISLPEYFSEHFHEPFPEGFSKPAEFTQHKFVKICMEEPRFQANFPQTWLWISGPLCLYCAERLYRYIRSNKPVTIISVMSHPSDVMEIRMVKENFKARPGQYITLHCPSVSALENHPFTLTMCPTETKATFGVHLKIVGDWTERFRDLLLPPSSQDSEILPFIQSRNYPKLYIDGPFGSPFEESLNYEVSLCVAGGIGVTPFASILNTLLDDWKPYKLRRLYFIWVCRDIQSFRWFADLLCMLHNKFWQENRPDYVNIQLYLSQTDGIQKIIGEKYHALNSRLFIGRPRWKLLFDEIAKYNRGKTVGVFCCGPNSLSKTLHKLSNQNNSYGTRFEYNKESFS
For experiment [20], the target named is NADPH oxidase 5 (Homo sapiens) (UniProt Q96PH1). In words: compounds shifting NOX5 Amplex Red fluorescence – cell-based, HEK293-NOX5, NOX inhibitor project, primary screen (AID 1161). Conditions: HEK293-NOX5, ionomycin, 45 min, higher = more signal.
NADPH oxidase 5 (Homo sapiens), sequence (Q96PH1 whole entry, looked up): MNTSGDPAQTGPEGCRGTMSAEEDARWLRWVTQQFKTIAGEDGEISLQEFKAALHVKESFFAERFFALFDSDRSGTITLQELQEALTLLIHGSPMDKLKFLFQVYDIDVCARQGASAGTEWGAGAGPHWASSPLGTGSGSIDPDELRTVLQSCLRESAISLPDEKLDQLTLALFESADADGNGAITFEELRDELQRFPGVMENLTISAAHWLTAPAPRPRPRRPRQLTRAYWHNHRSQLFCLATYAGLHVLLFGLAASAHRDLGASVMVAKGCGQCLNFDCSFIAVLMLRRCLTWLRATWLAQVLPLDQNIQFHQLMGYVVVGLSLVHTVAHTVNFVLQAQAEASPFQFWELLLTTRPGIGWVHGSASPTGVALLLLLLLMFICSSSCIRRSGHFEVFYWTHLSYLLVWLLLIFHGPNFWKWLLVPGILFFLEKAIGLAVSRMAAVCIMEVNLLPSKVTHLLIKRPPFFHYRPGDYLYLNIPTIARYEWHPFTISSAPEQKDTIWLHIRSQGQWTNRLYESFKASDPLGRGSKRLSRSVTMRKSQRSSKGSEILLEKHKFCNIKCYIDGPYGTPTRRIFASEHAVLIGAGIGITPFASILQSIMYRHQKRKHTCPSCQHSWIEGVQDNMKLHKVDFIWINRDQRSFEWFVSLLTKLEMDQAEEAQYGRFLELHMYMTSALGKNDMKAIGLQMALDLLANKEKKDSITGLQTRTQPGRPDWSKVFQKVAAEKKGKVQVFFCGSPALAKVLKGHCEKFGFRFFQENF

Streptavidin (Streptomyces avidinii), sequence (P22629 whole entry, looked up): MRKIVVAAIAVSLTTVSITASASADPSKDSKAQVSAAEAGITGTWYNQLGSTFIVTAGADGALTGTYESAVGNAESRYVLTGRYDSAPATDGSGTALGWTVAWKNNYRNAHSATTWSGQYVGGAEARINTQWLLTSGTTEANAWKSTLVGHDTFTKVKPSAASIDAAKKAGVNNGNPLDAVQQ
Torsin-1A (Homo sapiens), sequence (O14656 whole entry, looked up): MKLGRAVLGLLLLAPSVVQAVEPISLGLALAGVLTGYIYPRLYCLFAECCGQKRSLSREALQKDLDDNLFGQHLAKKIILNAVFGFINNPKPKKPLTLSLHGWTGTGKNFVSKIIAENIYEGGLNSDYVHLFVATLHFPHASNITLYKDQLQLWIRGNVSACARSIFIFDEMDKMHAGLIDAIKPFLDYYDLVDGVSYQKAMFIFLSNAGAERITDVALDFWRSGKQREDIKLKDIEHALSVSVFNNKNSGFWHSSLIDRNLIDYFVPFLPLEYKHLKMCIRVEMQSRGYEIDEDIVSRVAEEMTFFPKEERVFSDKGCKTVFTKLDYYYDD

With `CCCCC(O)C1C=CC2C(=O)NC(=O)C2N1Nc1ccc(Cl)cc1Cl` (stereo not given), the composite z-score in experiment [1] was -0.188; in experiment [6], 0.27; in [7], 0.166; in experiment [8], -0.58; in experiment [9], 0.571; in [10], -0.614. The compound also gave a composite z-score in [12] of 0.396. Further, the z-score in [2] was -1.19 (inactive); in experiment [3] it was -0.441 (inactive); in experiment [4], 0.819 (inactive); in experiment [5], -0.123 (inactive); in experiment [11] it was -1.73 (inactive); in experiment [13], 2.42 (inactive). For the same compound, the z-score in [14] is 1.53 (inactive); in experiment [15], 0.39 (inactive); in [16], 0.998 (inactive); in experiment [17], -0.787; in experiment [18], -0.461 (inactive); in [19], -5.64 (inactive). Moreover, the z-score in experiment [20] was -3.41.
Consider `CC(C)C[C@@H]1NC(=O)[C@@H]2C[C@H](C(=O)NCCCC[N+](C)(C)C)[C@H](c3ccc(O)cc3)N2C1=O`, for which the composite z-score in experiment [1] came out at 0.814; in experiment [6], 0.0306; in experiment [7], 0.0669; in experiment [8], 1.47; in experiment [9] it was 1.2; in experiment [10] it was 2.13. Further, in experiment [12], the composite z-score was -0.0145. Also, the z-score in experiment [2] was -0.394 (inactive); in experiment [3], -1.08 (inactive); in experiment [4] it was 0.285 (inactive); in experiment [5], -0.387 (inactive); in experiment [11] it was -0.04 (inactive); in experiment [13], 1.32 (inactive). In addition, the z-score in experiment [14] was 0.281 (inactive); in [15] it was -0.0501 (inactive); in experiment [16], 0.449 (inactive); in experiment [17], 0.145; in experiment [18], -2.33 (inactive); in experiment [19], -1.4 (inactive). Further, the z-score in experiment [20] is -2.19.
`C=CCC(OC(C)=O)[C@@H]1[C@@H](N(Cc2ccc(-c3cccc(C(F)(F)F)c3)o2)C(=O)Cc2ccc(F)cc2)c2cc(OCCCO)ccc2N1C(=O)c1ccc2ccccc2n1` (stereo not given in full): the composite z-score in [1] is -0.123; in [6] it was -0.127; in [7] it was -0.176; in experiment [8], -0.187; in experiment [9], -0.326; in experiment [10], 0.244. For the same compound, the composite z-score in experiment [12] was -0.024. Further, the z-score in experiment [2] was -0.0676 (inactive); in experiment [3] it was -0.147 (inactive); in experiment [4] it was 0.134 (inactive); in experiment [5], 1.5 (inactive); in [11] it was -0.994 (inactive); in experiment [13], 1.53 (inactive). In addition, the z-score in experiment [14] was -0.0905 (inactive); in experiment [15], -0.592 (inactive); in experiment [16], 0.0644 (inactive); in experiment [17], -0.47; in experiment [18], 0.249 (inactive); in experiment [19], 0.919 (inactive). Moreover, the z-score in [20] was 1.13.
Take `CCCC[C@H]1OB(O)C[C@H]2C1=C(C)C[C@H]1C(=O)C=CC(=O)[C@H]12`: the composite z-score in [1] is -0.0289; in experiment [6], 0.146; in [7], -0.0292; in [8], 0.935; in [9], 0.527; in [10], 1.71. The composite z-score in experiment [12] was -0.06. For the same compound, the z-score in experiment [2] was -1.52 (inactive); in experiment [3] it was 0.244 (inactive); in experiment [4], 19.6 (active); in [5], 14.8 (active); in [11], -0.202 (inactive); in experiment [13], 1.7 (inactive). The z-score in experiment [14] was 0.183 (inactive); in experiment [15] it was 0.816 (inactive); in experiment [16], 0.182 (inactive); in experiment [17], -0.0244; in [18] it was -1.12 (inactive); in [19] it was -1.25 (inactive). The z-score in experiment [20] is -1.18.
With `C=CC[C@@]1(C(=O)O)N=C(c2ccc(OCCCO)cc2)O[C@@H]1c1ccccc1CN=[N+]=[N-]`, the composite z-score is 0.229 in experiment [1]; 1.93 in experiment [6]; -0.0736 in [7]; -0.0975 in experiment [8]; 0.884 in experiment [9]; 0.582 in [10]. Besides, in experiment [12], the composite z-score is -0.335. Further, the z-score in experiment [2] was -1.9 (inactive); in experiment [3], -1.6 (inactive); in [4], -0.183 (inactive); in experiment [5], -1.13 (inactive); in experiment [11], 0.578 (inactive); in experiment [13] it was 25.8 (active). For the same compound, the z-score in [14] was 16.5 (active); in [15] it was 1.15 (inactive); in experiment [16], 1.71 (inactive); in experiment [17], 0.842; in experiment [18] it was -0.235 (inactive); in experiment [19], 1.24 (inactive). Moreover, the z-score in experiment [20] is 0.186.

(Values after PubChem BioAssay.)
